Screens deposited in PubChem BioAssay by National Center for Advancing Translational Sciences (NCATS).
HP1b chromo inh: HP1-beta chromodomain-methylated histone interaction inhibition | P83916 | AlphaScreen HP1-beta / biotin-H3K9me3 peptide binding | Potency, µM (doses to about 114 µM), for inactives: top-dose activity change, negative = inhibition, hits mostly inhibitors | hit rate 0.56% among 390,000 | AID 540317; note: potency is the fitted concentration of half-maximal effect; nearly all actives have a fitted effect of over 70% in size
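AlphaScreen: HP1-beta (50 nM) preformed 30 min with biotin-H3(1-18)K9me3 peptide (50 nM) in PBS pH 7.4, 0.01% Tween-20. Compound added for 30 min at RT, then streptavidin donor/nickel chelate acceptor beads (10 ug/mL) for 30 min.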
BAZ2B inh: inhibitors of human BAZ2B bromodomain | AID 504333 | Q9UIF8 | AlphaScreen BAZ2B-H3K14Ac peptide displacement | hit rate 4.4% among 360,000 | Potency, µM (series often up to 114 µM), for the others: at the top dose activity change, negative = inhibition, actives largely listed as inhibitors; note: potency is the fitted concentration of half-maximal effect; % is set by controls: 0 for no effect and ±100 for the full control effect; nearly all actives have a fitted effect of over 60% in size
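Multi-concentration screen (max 110 uM) measuring displacement of acetylated histone H3 peptide from BAZ2B by AlphaScreen, using 50 nM protein, 50 nM peptide and 10 ug/mL streptavidin donor plus Ni-chelate acceptor beads.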
PI5P4Ka inh: inhibitors of human PI5P4K alpha; P48426; PI5P4Kalpha enzyme, ADP-Glo luminescence, 60 min; hits give low values; max response, %; hit rate 1.2% among 330,000; active = max response of -50% or lower; inconclusive = between -30% and -50%; inactive = -30% or higher; note: value at the top dose of about 77 µM; % is set by controls: 0 for no effect and ±100 for the full control effect
Target sequence (P48426 whole entry, looked up): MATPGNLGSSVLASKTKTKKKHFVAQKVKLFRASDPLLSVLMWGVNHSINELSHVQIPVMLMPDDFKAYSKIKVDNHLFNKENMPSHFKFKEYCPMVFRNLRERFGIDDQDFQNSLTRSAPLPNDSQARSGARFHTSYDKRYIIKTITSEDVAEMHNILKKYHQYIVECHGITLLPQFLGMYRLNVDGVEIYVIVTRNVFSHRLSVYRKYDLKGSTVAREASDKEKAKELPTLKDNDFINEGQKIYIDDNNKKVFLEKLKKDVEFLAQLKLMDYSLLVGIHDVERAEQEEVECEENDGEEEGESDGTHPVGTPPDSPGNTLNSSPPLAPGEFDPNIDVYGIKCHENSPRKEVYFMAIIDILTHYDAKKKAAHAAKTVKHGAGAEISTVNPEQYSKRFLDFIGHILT
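Human PI5P4Kalpha with substrate in 0.038 M HEPES pH 7.4, 0.28 mM EGTA, 0.1% CHAPS, 5% DMSO; reaction started with 5 microM ATP (final), 60 min at room temperature. ADP formed read by ADP-Glo luminescence.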
PLK1 PBD block: PLK1 (human) polo-box domain binding inhibition; P53350; Plk1 PBD binding of FITC phosphopeptide, fluorescence polarization; Potency, µM, without a hit: max response, negative = inhibition, hits mostly inhibitors; hit rate 2.8% among 360,000; AID 720504; note: potency is the fitted concentration of half-maximal effect; series mostly up to about 57 µM; % is set by controls: 0 for no effect and ±100 for the full control effect; nearly all actives have a fitted effect of over 65% in size
JMJD2A Tudor inh: inhibitors of human JMJD2A Tudor domain | hit rate 4.4% among 390,000 | AID 504339 | Potency, µM (highest dose often 114 µM), for the others: top-dose activity change, negative = inhibition, hits mostly inhibitors | AlphaScreen JMJD2A-Tudor / H3K4me3 peptide binding; note: potency is the fitted concentration of half-maximal effect; % is set by controls: 0 for no effect and ±100 for the full control effect; nearly all actives have a fitted effect of over 50% in size
G9a inh: blocks human histone lysine methyltransferase G9a. hit rate 8.8% among 350,000. AID 504332. Potency, µM (top dose mostly 102 µM), without a hit: at the highest dose activity, negative = inhibition, hits mostly inhibitors. G9a H3K9 monomethylation, AlphaScreen, 2 h. Q96KQ7; note: potency is the fitted concentration of half-maximal effect; % is set by controls: 0 for no effect and ±100 for the full control effect; nearly all actives have a fitted effect of over 75% in size
Target sequence (Q96KQ7 913-1193 limits assumed): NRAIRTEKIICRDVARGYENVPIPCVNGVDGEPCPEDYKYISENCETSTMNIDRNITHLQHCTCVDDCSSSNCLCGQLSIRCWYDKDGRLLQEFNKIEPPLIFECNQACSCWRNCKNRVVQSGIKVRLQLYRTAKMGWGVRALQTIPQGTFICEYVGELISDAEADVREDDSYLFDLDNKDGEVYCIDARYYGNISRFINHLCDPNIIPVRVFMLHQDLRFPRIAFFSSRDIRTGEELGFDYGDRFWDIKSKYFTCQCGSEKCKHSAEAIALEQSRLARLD
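Chemiluminescent proximity detection of H3K9 monomethylation, read after 10 min bead incubation in the dark. Reaction: 20 nM G9a, 500 nM biotin-H3K9 peptide, 20 uM SAM cofactor, 2 h, room temperature, following 15 min enzyme-compound preincubation.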
Starred values were filed as active, the others as inactive; u = inconclusive; x = no result shown; [ ] = another dose, or the depositor's remark. Hits are enriched below; roughly 12% of the tested compounds scored in any of these assays. Unless noted, calls come from the whole dose curve; as a rule, active = well fitted curve in the direction sought with a large enough effect; inconclusive = small, poorly fitted or top-dose-only effect, or another doubt; inactive = no such curve, though single readings can be large; an effect the other way counts as inactive or inconclusive.

SMILES	HP1b chromo inh	BAZ2B inh	PI5P4Ka inh	PLK1 PBD block	JMJD2A Tudor inh	G9a inh
Cc1ccc2oc(NC3=NC4(CCCC4)C4=C(CCCC4=O)N3)nc2c1	x	x	x	x	-26.2%	x
Cc1ccc(-c2n[nH]c(=S)n2/N=C/c2cccn2C)cc1	-30.4%	-34.6%	-10.3	-18.7%	22.4µM*	1.12µM*
N=C(N)S/C=C\C(=O)O	x	x	x	x	x	25.1µM*
CCn1c(SCC(=O)Nc2ccc(NC(C)=O)cc2)nc2c1c(=O)n(C)c(=O)n2C	-2.7%	-12.9%	-1.7	-12.3%	-11.0%	24.9%
COc1ccc(CNc2ccnc(-c3cccc(C#N)c3)n2)c(OC)c1	x	x	x	x	x	4.2%[0.501 µM]
Brc1cccc(-c2nnn3c2nc(N2CCCCC2)c2ccccc23)c1	122.1%	29.2%	x	x	18.2%	57.5%[59 µM]
Cn1c(CNC(=O)CSc2n[nH]c(-c3ccccc3Cl)n2)nc2ccccc21	25.3%[57 µM]	4.1%	x	x	-26.9%	28.2µM*
O=C(CSc1n[nH]c(-c2ccncc2)n1)c1cccc([N+](=O)[O-])c1	27.0%	-31.4%	-19.0	-26.6%	-15.4%	22.4µM*
OC(CNCCc1ccc(Cl)cc1)COc1ccc2ccccc2c1 (stereo not drawn)	-0.2%	u	80.7	2.6%	-28.2%	-32.0%
CC(=O)Oc1ccc(N(C(C)=O)S(=O)(=O)c2ccc(C)cc2C)c2ccccc12	u	-0.5%	6.8	4.2%	-12.0%	15.1%[59 µM]
CCN(C(=O)Cn1nnc2sc(-c3ccccc3)cc2c1=O)c1cccc(C)c1	-18.3%	-37.5%	x	x	u	4.47µM*
Cc1ccc(C)c(-c2csc(N/N=C/c3ccco3)n2)c1	u	u	8.3	-6.5%	u	u
CN(c1ccc(C(=O)N2CCN(Cc3ccccc3)CC2)cc1)S(=O)(=O)c1ccccc1	-13.8%	-11.2%	0.9	-14.7%	-22.9%	-6.2%
COc1cccc(/C=C2\CCC(C3CCCC3)C2=O)c1OC (stereo not drawn)	187.2%	53.8%	8.9	-6.2%	73.9%	97.7%
COc1ccccc1-c1cnc(C(O)c2ccc(F)cc2C)[nH]1 (stereo not drawn)	x	x	1.7	-5.7%	x	x
CN1C(=O)/C(=C/c2ccc(O)c([N+](=O)[O-])c2)NC1=S	2.3%	u	-55.7*	-2.3%	-32.2%	39.8µM*
CN1CCS/C1=C/C=C1/SC(=S)N(Cc2ccccc2)C1=O	12.6µM*	10µM*	1.9	33.2%	u	u
CCOC(=O)c1[nH]c2ccc(C)cc2c1N	-8.8%	-39.0%	x	-3.6%	u	1.78µM*
CC(=O)NC1=C(NC2CCS(=O)(=O)C2)C(=O)c2ccccc2C1=O (stereo not drawn)	44.7µM*	-18.7%	-17.4	u	20µM*	1.78µM*
Cc1ccc2oc(=O)c(/C=C(\O)c3ccccc3)nc2c1	60.6%	-32.1%	-0.8	-15.8%	-22.6%	7.94µM*
Cc1nn(C)cc1C(=O)NNC(=S)Nc1ccccc1	34.8%	6.7%[57.1 µM]	2.2	-3.4%	-17.9%	u
Cc1noc(C)c1CSc1ccc(Br)cc1	55.3%	177.4%	x	u	32.5%	x
COc1ccc(CNCC(=O)Nc2cccc(S(N)(=O)=O)c2)cc1	6.8%	56.2µM*	1.7	-1.1%	0.708µM*	-142.4%[59 µM]
Cc1cc(NC(=O)CSc2nnnn2Cc2ccccc2)no1	-8.4%	-5.9%	0.7	21.2µM*	-11.5%[11.4 µM]	-7.2%[59 µM]
C(=N\Nc1nc2ccccc2[nH]1)/c1cccc2nccnc12	20.7%	-34.6%	-20.6	-2.2%	u	-4.9%
SMILES	HP1b chromo inh	BAZ2B inh	PI5P4Ka inh	PLK1 PBD block	JMJD2A Tudor inh	G9a inh
CC(C)(C)c1nc(SCC(=O)N2CC(=O)Nc3ccccc32)c2ccccc2n1	18.8%	-5.6%	-0.9	-3.0%	4.8%	8.0%
NC(=O)COC(=O)/C=C/c1ccccc1[N+](=O)[O-]	-6.8%	-28.8%	-1.1	-26.3%	-29.5%	-5.5%
Cc1cc(NC(=O)CSc2nc3cc(Cl)ccc3o2)no1	-12.8%	-15.2%	-1.4	3.4%	-11.0%	-21.2%
COCCCN1C(=O)C(=O)/C(=C(/O)c2ccc(S(=O)(=O)N3CCCCC3)cc2)C1c1cccc(OC)c1 (stereo not drawn)	37.5%	-24.4%	-0.2	5.3%	3.9%	44.7µM*
NC(=S)NN=Cc1ccc(-c2ccc(S(=O)(=O)Nc3ncccn3)cc2)o1	u	x	-55.5*	29.9µM*	50.1µM*	x
COc1ccccc1/C=C1\SC(=S)N(CCC(=O)NNC(=O)c2ccccc2O)C1=O	5.7%	-12.0%	-9.6	1.4%	-22.1%	x
CCn1c(SCC(=O)N2CCN(c3ccccc3)CC2)nnc1-c1ccncc1	x	9.5%	x	x	x	1.78µM*
Cc1ccccc1C(=O)n1nc(-c2ccco2)nc1NCc1cccs1	-22.2%	-5.6%	x	x	-19.4%	u
CC(=O)N(C)c1ccc(N=Nc2c(C)[nH]n(-c3ccccc3)c2=O)cc1	u	u	4.5	2.1%	u	35.5µM*
COc1ccc(-c2csc(NC(=O)CC(NC(C)=O)c3ccccc3)n2)cc1OC (stereo not drawn)	25.9%	79.4µM*	-1.6	-14.2%	-20.7%	25.1µM*
COc1cccc(-c2cc(C(=O)Nc3ccc([N+](=O)[O-])cn3)c3ccccc3n2)c1	6.2%	u	-2.8	5.5%	-19.3%	7.94µM*
CC(=O)c1cccc(CN2CCc3ccc(NC(=O)C4CCCO4)cc3C2)c1 (stereo not drawn)	32.2%	-0.8%	-2.3	-0.2%	-10.3%	83.6%
O=C1c2ccccc2C(=O)C1(CO)c1ccccc1	-0.7%	-21.4%	-13.6	-10.8%	-24.2%	44.7µM*
COC(=O)c1ccc(NC(=O)C(=O)NCC2CCCO2)cc1 (stereo not drawn)	-8.8%	6.2%	-18.4	29.9µM*	-14.4%	21.5%[59 µM]
COc1cc(OC)cc(C(=O)N2CCN(Cc3ccccc3C(F)(F)F)CC2)c1	u	35.5µM*	x	2.1%	1.58µM*	7.94µM*
CC(C)(C)NC(=O)C(c1ccco1)N(C(=O)c1ccc(CN2CCOCC2)o1)c1ccccc1 (stereo not drawn)	8.2%	1.6%	8.5	0.6%	-4.9%	11.2µM*
O=C(CSc1ncn[nH]1)OCN1C(=O)c2ccccc2C1=O	30.5%	-2.0%	x	-3.7%	-2.2%	35.5µM*
